Test results reported in the supplement of paper PMC11732987, “Enantioselective OTUD7B fragment discovery through chemoproteomics screening and high-throughput optimisation” (Communications Chemistry, 2025).

Assays:
Test in all cases: log2 ratio of Biotin-Ahx-Ub-VS probe labelling (fragment/DMSO); higher = less target engagement (more negative = stronger competition), active = hit call of the paper (q ≤ 0.05, log2 ratio ≤ -1)
Conditions in all cases: compound concentration: 200 uM; treatment time: 3 h
USP34 = USP34 (UniProt Q70CQ2)
USP34, sequence (Q70CQ2 whole entry, the tested form may be a part): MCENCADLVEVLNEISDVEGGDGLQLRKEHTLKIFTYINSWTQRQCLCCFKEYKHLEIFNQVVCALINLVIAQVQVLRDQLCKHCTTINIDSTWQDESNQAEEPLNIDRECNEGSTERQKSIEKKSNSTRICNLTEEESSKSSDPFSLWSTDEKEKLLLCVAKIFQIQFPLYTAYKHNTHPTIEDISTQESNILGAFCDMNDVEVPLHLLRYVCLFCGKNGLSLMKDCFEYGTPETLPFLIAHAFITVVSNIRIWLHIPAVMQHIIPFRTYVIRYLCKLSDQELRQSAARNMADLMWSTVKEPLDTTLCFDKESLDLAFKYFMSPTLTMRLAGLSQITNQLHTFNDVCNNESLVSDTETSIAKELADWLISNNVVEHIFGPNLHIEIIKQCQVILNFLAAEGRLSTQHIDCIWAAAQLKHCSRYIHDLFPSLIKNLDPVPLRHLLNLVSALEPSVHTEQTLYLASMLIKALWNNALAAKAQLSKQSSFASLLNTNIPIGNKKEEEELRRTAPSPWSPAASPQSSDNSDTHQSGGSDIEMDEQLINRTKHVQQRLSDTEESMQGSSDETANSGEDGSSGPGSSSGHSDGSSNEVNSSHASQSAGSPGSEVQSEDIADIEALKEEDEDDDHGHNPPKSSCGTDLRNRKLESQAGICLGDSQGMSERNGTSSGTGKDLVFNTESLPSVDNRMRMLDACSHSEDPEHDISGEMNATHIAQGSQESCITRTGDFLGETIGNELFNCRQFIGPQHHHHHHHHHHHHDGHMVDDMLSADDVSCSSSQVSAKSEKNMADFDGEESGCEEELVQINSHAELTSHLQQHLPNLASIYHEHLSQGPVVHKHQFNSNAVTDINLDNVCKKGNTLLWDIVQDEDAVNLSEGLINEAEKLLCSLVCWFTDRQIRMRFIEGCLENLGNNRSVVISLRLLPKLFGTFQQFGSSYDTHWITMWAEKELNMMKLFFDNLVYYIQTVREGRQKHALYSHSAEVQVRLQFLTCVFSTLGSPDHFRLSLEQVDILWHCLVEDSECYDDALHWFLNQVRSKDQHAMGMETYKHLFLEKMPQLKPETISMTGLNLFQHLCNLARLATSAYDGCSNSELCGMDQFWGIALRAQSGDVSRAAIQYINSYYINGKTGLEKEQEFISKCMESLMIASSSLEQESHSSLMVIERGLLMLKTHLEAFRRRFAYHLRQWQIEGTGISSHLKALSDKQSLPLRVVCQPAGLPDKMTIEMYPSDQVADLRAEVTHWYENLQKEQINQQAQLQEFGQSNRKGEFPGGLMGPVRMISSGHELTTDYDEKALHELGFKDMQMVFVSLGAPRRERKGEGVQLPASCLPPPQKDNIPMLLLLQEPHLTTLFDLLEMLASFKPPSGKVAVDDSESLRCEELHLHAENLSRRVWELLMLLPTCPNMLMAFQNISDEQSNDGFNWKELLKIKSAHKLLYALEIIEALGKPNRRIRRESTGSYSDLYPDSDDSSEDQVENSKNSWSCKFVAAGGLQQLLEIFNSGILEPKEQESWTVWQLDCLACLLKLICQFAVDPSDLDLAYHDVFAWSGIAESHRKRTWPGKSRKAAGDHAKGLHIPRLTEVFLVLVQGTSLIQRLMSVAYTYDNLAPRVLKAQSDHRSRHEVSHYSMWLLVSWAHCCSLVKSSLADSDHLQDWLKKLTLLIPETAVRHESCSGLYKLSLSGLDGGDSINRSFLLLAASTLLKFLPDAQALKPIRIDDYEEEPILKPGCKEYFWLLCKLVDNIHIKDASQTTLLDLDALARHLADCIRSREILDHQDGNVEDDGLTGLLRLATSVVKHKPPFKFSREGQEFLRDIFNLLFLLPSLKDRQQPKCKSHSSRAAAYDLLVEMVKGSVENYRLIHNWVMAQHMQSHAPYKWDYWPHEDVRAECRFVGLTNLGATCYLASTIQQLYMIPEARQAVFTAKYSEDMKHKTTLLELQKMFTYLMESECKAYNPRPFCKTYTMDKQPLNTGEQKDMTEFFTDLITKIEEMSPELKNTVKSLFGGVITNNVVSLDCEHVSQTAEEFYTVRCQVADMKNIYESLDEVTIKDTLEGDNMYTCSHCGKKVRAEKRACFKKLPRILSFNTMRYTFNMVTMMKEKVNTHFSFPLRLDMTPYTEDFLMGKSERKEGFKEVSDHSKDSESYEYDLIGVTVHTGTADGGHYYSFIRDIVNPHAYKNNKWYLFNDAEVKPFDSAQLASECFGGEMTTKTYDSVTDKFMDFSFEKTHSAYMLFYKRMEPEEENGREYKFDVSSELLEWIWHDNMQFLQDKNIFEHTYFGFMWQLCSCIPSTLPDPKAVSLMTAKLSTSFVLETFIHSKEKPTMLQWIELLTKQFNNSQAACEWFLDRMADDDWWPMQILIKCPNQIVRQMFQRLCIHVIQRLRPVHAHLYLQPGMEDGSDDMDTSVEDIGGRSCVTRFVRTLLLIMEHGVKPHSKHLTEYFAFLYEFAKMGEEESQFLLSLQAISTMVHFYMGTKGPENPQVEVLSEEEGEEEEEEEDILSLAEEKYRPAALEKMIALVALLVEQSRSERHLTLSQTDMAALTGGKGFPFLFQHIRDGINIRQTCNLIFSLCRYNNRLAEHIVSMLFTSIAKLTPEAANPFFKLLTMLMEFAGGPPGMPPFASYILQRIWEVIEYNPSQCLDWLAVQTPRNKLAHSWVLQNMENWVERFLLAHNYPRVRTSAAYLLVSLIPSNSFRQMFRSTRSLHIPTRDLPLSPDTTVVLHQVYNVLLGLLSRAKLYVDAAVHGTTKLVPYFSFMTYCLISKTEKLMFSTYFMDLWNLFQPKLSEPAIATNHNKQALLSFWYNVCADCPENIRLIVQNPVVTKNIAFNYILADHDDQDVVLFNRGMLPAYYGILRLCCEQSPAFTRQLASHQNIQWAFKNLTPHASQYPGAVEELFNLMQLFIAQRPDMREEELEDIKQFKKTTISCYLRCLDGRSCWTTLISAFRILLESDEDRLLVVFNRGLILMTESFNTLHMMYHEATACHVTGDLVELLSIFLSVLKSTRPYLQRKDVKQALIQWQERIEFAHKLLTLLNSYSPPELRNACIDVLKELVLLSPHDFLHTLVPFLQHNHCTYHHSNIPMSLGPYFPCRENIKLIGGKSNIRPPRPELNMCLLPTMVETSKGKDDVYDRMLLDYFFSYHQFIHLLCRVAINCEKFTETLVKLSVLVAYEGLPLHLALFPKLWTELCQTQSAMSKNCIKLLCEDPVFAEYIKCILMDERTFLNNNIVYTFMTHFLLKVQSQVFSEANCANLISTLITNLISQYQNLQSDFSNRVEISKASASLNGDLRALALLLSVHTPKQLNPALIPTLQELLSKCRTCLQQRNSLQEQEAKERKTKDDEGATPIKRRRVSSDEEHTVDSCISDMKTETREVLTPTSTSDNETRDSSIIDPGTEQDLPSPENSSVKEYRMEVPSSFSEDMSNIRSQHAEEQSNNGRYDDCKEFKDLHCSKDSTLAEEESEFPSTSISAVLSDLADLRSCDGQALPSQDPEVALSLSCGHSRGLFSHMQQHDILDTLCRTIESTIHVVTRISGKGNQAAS
In short: (§1)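 HEK293T lysate, 495 µg per sample in Tris/CHAPS/IGEPAL buffer with protease inhibitors, was treated in triplicate with fragment at 200 µM or vehicle for 3 h and then with Biotin-Ahx-Ub-VS at 0.5 µM final for 1 h. Labelled DUBs were NeutrAvidin-enriched, digested with LysC and trypsin, and run by diaPASEF LC-MS/MS. Spectronaut label-free quantities were global-median-normalised, and values are average log2 fragment/vehicle ratios by unpaired t-test on proteins with ≥2 unique peptides.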

USP36 = biological target: T1, USP36 (UniProt Q9P275)
T1 sequence (whole entry): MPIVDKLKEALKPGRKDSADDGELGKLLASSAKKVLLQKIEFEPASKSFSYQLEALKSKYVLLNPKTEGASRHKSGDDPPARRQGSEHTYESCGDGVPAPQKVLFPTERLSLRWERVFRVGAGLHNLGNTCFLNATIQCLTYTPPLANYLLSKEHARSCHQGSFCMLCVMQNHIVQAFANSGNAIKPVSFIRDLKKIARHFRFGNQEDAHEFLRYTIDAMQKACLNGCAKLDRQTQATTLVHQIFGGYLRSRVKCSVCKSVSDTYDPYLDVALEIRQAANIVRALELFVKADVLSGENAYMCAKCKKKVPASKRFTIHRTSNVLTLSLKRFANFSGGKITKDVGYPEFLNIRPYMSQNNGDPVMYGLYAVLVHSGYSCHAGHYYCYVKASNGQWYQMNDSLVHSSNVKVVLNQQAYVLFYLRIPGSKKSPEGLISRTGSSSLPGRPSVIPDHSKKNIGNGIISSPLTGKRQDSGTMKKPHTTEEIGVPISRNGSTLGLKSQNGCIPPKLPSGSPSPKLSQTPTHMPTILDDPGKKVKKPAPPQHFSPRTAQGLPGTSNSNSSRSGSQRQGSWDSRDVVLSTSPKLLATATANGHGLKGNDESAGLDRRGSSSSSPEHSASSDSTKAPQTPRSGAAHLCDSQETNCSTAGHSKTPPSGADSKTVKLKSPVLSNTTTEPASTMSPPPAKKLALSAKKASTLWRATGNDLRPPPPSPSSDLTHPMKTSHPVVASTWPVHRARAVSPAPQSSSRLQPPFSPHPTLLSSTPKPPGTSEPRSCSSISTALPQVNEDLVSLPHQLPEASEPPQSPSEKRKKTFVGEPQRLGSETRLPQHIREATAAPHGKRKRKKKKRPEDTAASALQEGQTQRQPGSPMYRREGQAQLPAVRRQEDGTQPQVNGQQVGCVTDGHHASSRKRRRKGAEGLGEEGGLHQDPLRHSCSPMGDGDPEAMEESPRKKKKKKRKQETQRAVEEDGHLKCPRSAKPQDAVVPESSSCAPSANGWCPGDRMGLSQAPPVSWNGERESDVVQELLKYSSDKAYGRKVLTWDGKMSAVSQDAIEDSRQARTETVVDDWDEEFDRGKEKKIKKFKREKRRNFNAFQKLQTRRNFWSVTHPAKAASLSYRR
In short: as §1

USP38 = biological target: T2, USP38 (UniProt Q8NB14)
T2 sequence (whole entry): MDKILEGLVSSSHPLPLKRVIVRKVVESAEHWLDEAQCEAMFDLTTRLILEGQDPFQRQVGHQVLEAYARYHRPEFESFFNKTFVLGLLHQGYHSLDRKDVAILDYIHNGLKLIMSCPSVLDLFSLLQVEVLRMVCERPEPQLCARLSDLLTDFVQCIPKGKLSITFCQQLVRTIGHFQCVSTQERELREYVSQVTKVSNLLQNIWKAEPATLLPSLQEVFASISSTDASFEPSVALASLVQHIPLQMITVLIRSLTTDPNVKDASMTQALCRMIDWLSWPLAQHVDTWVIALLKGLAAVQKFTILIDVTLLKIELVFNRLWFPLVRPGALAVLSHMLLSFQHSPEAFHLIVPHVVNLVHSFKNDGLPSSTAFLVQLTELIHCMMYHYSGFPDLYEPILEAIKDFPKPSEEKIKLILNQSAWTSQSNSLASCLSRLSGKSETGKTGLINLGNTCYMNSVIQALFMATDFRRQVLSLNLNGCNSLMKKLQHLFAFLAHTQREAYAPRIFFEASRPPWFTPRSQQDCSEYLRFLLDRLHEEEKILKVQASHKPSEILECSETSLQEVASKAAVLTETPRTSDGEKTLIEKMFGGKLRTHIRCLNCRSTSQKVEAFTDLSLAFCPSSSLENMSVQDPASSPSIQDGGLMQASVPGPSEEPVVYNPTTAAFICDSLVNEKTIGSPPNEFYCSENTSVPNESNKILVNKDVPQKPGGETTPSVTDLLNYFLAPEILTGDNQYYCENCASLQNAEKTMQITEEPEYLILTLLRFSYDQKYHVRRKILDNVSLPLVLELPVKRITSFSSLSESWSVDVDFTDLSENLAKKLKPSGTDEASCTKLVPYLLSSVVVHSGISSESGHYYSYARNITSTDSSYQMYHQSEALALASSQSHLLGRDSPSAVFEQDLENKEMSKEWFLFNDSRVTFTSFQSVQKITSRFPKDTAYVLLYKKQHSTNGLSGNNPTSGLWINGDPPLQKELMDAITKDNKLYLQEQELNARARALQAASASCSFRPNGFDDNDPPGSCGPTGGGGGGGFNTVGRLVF
In short: as §1

USP39 = biological target: T3, USP39 (UniProt Q53GS9)
T3 sequence (whole entry): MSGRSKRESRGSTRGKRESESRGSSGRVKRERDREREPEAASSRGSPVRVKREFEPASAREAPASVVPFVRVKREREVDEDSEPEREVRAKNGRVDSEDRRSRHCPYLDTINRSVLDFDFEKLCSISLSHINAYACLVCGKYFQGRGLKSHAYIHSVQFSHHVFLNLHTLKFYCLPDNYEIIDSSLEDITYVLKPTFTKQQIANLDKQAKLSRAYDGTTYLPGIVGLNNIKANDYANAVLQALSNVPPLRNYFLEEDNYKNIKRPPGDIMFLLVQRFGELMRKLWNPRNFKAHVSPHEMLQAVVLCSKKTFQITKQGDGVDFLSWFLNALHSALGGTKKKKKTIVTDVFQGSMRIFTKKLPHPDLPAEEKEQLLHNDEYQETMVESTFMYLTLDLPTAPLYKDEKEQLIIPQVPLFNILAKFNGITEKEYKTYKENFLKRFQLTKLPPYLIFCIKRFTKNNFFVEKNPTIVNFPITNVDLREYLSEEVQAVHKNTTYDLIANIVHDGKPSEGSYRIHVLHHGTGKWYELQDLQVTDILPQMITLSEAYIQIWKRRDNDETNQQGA
In short: as §1

USP4 = biological target: T4, USP4 (UniProt Q13107)
T4 sequence (whole entry): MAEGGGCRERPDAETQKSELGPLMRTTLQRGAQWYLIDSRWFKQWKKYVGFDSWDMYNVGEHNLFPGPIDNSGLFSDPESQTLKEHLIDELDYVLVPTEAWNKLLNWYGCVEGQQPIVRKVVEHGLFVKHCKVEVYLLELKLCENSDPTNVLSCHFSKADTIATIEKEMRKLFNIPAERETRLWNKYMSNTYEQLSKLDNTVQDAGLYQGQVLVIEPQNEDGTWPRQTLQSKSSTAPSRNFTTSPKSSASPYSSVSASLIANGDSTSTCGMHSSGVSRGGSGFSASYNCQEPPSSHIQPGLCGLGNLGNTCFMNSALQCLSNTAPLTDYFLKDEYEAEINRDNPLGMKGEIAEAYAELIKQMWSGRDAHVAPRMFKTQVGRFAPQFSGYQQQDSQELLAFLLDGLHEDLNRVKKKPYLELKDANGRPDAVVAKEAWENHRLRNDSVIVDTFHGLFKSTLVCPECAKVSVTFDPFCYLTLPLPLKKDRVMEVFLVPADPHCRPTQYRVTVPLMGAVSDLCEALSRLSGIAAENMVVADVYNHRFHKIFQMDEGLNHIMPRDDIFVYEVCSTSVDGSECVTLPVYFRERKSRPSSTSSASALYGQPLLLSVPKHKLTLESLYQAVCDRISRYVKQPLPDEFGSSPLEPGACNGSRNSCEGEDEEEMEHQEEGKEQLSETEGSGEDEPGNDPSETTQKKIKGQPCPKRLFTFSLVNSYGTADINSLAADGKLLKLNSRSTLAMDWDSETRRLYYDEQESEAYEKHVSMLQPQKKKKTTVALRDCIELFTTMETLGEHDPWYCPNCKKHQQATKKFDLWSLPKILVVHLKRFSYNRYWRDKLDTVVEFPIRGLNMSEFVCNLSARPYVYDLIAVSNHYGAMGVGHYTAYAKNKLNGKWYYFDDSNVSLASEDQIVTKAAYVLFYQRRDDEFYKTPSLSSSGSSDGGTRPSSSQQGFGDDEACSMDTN
In short: as §1

Measured: log2 ratio of Biotin-Ahx-Ub-VS probe labelling

O=C(CCl)NC(Cn1ccccc1=O)c1ccccc1 (stereo not given)
inactive: USP34 -0.106 | USP36 0.132 | USP38 -0.000312 | USP39 -0.0137 | USP4 -0.127
